Only a selection was taken, and hits are over-represented in it overall.
CHX counter: affects cycloheximide protein synthesis inhibition readout, counter-screen | cell reporter, cycloheximide protein synthesis inhibition counterscreen | max response, % | actives 12% (n = 300,000) | AID 2314; in the data active means max response mostly above about 13%, no sharp cut-off; inactive means mostly below about 14%; further: read at 38.3 µM for the half of the compounds with a filed dose
Tb PYK inh: blocks Trypanosoma brucei pyruvate kinase; TbPYK enzyme, Kinase-Glo Plus ATP luminescence, 45 min; Potency, µM (titrated, usually from 76.8 µM), actives largely listed as inhibitors; actives 0.12% (n = 410,000); Q57TT1; further: nearly all actives have a fitted effect of over 50% in size
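Enzyme and substrate buffer are dispensed first and compound is pin-transferred. ADP at 130 uM final then starts the reaction, which runs 45 min at room temperature. Detection reagent is added for 10 min before luminescence is imaged.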
Shiga inhibitor: blocks Shiga toxin action in Vero cells; Vero cells, Shiga toxin protein synthesis inhibition reporter; inhibition, % at 38.7 µM; actives 9.2% (n = 290,000); in the data active means inhibition mostly above about 28%, no sharp cut-off; inactive means mostly below about 43%
Giardia FBPA inh: blocks Giardia fructose-bisphosphate aldolase activity; purified Giardia FBPA; Potency, µM (top dose mostly 59.6 µM), usual class: inhibitors; actives 0.71% (n = 290,000); AID 2451; further: nearly all actives have a fitted effect of over 55% in size
Target sequence (A8B2U2 whole entry, looked up): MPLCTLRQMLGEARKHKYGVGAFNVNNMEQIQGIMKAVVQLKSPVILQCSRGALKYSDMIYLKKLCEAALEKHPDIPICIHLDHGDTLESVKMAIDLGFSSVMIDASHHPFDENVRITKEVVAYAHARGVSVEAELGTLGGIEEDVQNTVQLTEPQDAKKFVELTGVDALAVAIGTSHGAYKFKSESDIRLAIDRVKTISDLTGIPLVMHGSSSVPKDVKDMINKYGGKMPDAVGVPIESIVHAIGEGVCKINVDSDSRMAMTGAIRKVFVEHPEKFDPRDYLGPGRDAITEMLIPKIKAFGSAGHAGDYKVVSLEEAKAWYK
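40 nM FBPA preincubated 10 min at RT with compound (up to 57.5 uM final), then substrate plus GAPDH/TPI/NAD/arsenate coupling and diaphorase/resazurin added. Fluorescence read after 20 min at RT, 525/598 nm.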
LmPK inhibitor: blocks Leishmania mexicana pyruvate kinase activity | Q27686 | Potency, µM (top dose mostly 57.5 µM), hits mostly inhibitors | actives 0.37% (n = 290,000) | purified LmPK, Kinase-Glo ATP luminescence, 1 h
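Screened at intermediate enzyme activity to detect both inhibitors and activators: LmPK at 0.1 nM, with a 0.5 nM enzyme column as activation reference. PEP 0.5 mM, ADP 0.1 mM; ATP detected by luminescence after 1 h.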
Sm TGR inh: S. mansoni TGR enzyme inhibition; AID 485364; purified TGR, DTNB reduction, TNB absorbance 405 nm; Potency, µM (series often up to 114 µM), usual class: inhibitors; actives 3% (n = 360,000); further: nearly all actives have a fitted effect of over 60% in size
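TGR 20 nM + NADPH 100 uM (dispensed conc.), cpd preinc 15 min RT; start with NADPH (500 uM addition) then DTNB (15 mM addition). Kinetic TNB absorbance, 405 nm filter. Four-parameter Hill fit across titration.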
A number is an active result; [ ] = dose if it differs, or a comment. Unless noted, the call rests on the fitted dose curve; in most records, active means well fitted curve in the direction sought with a large enough effect; inconclusive means small, poorly fitted or top-dose-only effect, or another doubt; inactive means no such curve, though single readings can be large; an effect the other way counts as inactive or inconclusive.

Results for O=C1CN(C(=O)c2ccc(S(=O)(=O)N3CCCC3)cc2)C(c2ccccc2)c2cc(Cl)ccc2N1 (stereo unspecified) ?
Tb PYK inh: inactive; Sm TGR inh: inactive

How did Nc1c(Cl)ncnc1N/N=C/c1ccc2ccccc2n1 do in these assays?
CHX counter: 69.1; Tb PYK inh: inactive; Shiga inhibitor: 120.6; Giardia FBPA inh: inactive; LmPK inhibitor: inactive; Sm TGR inh: inactive

What do the screens show for `CCSc1nnc(NC(=O)C(C)(C)C)s1`?
CHX counter: 29.1; Tb PYK inh: inactive; Shiga inhibitor: 69.5; Giardia FBPA inh: inactive; LmPK inhibitor: inactive; Sm TGR inh: inactive

What do the screens show for `COc1ccc(OC)c(N2C(=O)NC(=O)/C(=C\c3ccc([N+](=O)[O-])s3)C2=O)c1`?
CHX counter: inactive; Tb PYK inh: inconclusive; Shiga inhibitor: inactive; Giardia FBPA inh: inconclusive; LmPK inhibitor: inactive; Sm TGR inh: 11µM

How did CC(=O)c1cnc2c(-c3ccccc3)cnn2c1C do in these assays?
CHX counter: 18; Tb PYK inh: inactive; Shiga inhibitor: inactive; Giardia FBPA inh: inactive; LmPK inhibitor: inactive; Sm TGR inh: inactive

What do the screens show for `COC(CN(C(=O)CCl)C(C(=O)NC1CCCCC1)c1ccc(Cl)cc1)OC` (stereo unspecified)?
CHX counter: inactive; Tb PYK inh: inactive; Shiga inhibitor: inactive; Giardia FBPA inh: inactive; LmPK inhibitor: inactive; Sm TGR inh: 22.4µM

How did Cc1cccc(NC(=O)c2cc(S(=O)(=O)NCc3ccc4c(c3)OCO4)ccc2F)c1C do in these assays?
Tb PYK inh: inactive; Sm TGR inh: inactive

How did Cc1ccnc(SC2CC(=O)N(c3ccc(Cl)cc3)C2=O)n1 (stereo unspecified) do in these assays?
CHX counter: inactive; Tb PYK inh: inactive; Shiga inhibitor: inactive; Giardia FBPA inh: inactive; LmPK inhibitor: inactive; Sm TGR inh: 50µM

What do the screens show for `Cc1ccccc1-c1nn2c(=O)cc(CN3CCN(C(=O)c4ccc(C(C)(C)C)cc4)CC3)nc2s1`?
Tb PYK inh: inactive; Sm TGR inh: inactive

What do the screens show for `CCC(C)(C)n1nnnc1CN(Cc1cc2cc(OC)ccc2[nH]c1=O)C1CCCC1`?
CHX counter: inactive; Tb PYK inh: inactive; Shiga inhibitor: inactive; Giardia FBPA inh: inactive; LmPK inhibitor: inactive; Sm TGR inh: inactive

Results for O=C1C=C(O)c2c(O)cccc2C1=O ?
CHX counter: inactive; Shiga inhibitor: inactive; Giardia FBPA inh: inconclusive; LmPK inhibitor: inactive; Sm TGR inh: 50.1µM

How did O=C(N/N=C\c1cc(Br)c(Br)o1)c1cncc(Br)c1 do in these assays?
CHX counter: inactive; Tb PYK inh: inactive; Shiga inhibitor: inactive; Giardia FBPA inh: inactive; LmPK inhibitor: inactive; Sm TGR inh: inactive

What do the screens show for `CCOC(=O)c1sc2nc3c(cc2c1N)COC(C)(CC)C3` (stereo unspecified)?
CHX counter: 41; Shiga inhibitor: inactive; Giardia FBPA inh: inactive; LmPK inhibitor: inactive; Sm TGR inh: inactive

How did C/C(=N\NC(=O)c1ccc(NS(=O)(=O)c2cccs2)cc1)c1cccs1 do in these assays?
CHX counter: inactive; Tb PYK inh: inactive; Shiga inhibitor: inactive; Giardia FBPA inh: inactive; LmPK inhibitor: inactive; Sm TGR inh: inactive

What do the screens show for `c1ccc(Cn2ncc3ccccc32)cc1`?
CHX counter: inactive; Tb PYK inh: inactive; Shiga inhibitor: inactive; Giardia FBPA inh: inactive; LmPK inhibitor: inactive; Sm TGR inh: inactive

Results for O=C(c1cccc(F)c1)N1CCC2(CCCN(c3ncccn3)C2)CC1 ?
Tb PYK inh: inactive; Giardia FBPA inh: inactive

How did CC(C)c1ccc(-c2cc(C(=O)NN3CCN(C)CC3)c3ccccc3n2)cc1 do in these assays?
CHX counter: 35; Tb PYK inh: inactive; Shiga inhibitor: 82; Giardia FBPA inh: inactive; LmPK inhibitor: inactive; Sm TGR inh: inactive

How did CC[C@H](C)[C@H](NC(=O)[C@@H]1CCCN1C(=O)[C@H](Cc1cnc[nH]1)NC(=O)[C@@H](NC(=O)[C@H](Cc1ccc(O)cc1)NC(=O)[C@@H](NC(=O)[C@H](CCCN=C(N)N)NC(=O)CNC)C(C)C)[C@@H](C)CC)C(=O)O do in these assays?
CHX counter: inactive; Shiga inhibitor: inactive; Giardia FBPA inh: inactive

How did C=CCn1c(O)c2ccc(C(=O)N=NC(=O)COc3ccccc3F)cc2c1O do in these assays?
Tb PYK inh: inactive; Sm TGR inh: inactive

How did Cc1cccc(C(=O)NCCc2nc3ccccc3n2Cc2ccc(Cl)cc2)c1 do in these assays?
Tb PYK inh: inactive; Sm TGR inh: inactive

What do the screens show for `Cc1ccc(NC(=O)Nc2ccc3c(c2)CCC3)cc1`?
CHX counter: 48; Tb PYK inh: inactive; Shiga inhibitor: 54; LmPK inhibitor: inactive; Sm TGR inh: inactive

Screening results from PubChem.
